We go through 4 compounds from PubChem BioAssay (NCATS).

Several values for one entry are separate records, joined by “and”; a condition that tells them apart may be missing. Identical values can stand only once. Records with an inconclusive call do not appear. Activity calls are given as the source filed them. Unless noted, calls come from the whole dose curve; as a rule, active = well fitted curve in the direction sought with a large enough effect; inconclusive = small, poorly fitted or top-dose-only effect, or another doubt; inactive = no such curve, though single readings can be large; an effect the other way counts as inactive or inconclusive. Where only a bound is given, the exact number is not on record here.

In test [1] the target is Cytochrome P450 1A2 (Homo sapiens) (UniProt P05177). The test is described as follows: p450-cyp1a2 (AID 410; calls by dose curve; note: potency is the fitted concentration of half-maximal effect;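 for activity change, negative = inhibition: -100% = full effect of reference inhibitor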). An outline of the steps:
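Luminescent readout of luciferin formed from Luciferin-ME by human CYP1A2; data normalized against complete inhibition by 57 uM furafylline. Enzyme 20nM, substrate 100uM at Km, 100mM KPO4 buffer, 60 min reaction at room temperature.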

Test [2] addresses Glucocorticoid receptor (Homo sapiens) (UniProt P04150). The test is described as follows: GR-GFP Redistribution (AID 450;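 active = compounds whose dose series gives a full or clear partial fitted curve of increased nuclear translocation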; note: potency is the fitted concentration of half-maximal effect). To be noted: U2OS GR-GFP nuclear translocation, laser cytometry, 2 h.
Test [3] shares this target. The test is described as follows: GR-EFC Redistribution (AID 451; calls by dose curve; note: potency is the fitted concentration of half-maximal effect). To be noted: CHO-K1 GR-EFC translocation, beta-gal luminescence, 2 h. The method, boiled down: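 CHO-K1 cells stably expressing nuclear-localized β-gal enzyme acceptor and GR fused C-terminally to the enzyme donor fragment; ligand-driven nuclear translocation restores β-gal by complementation. Compounds titrated up to 46 uM final, 2 h at 37 °C; luminescence read.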

For test [4], the target named is Mitogen-activated protein kinase 10 (Mus musculus) (UniProt Q61831). The test can be described thus: JNK3 AlphaScreen Assay (AID 530; active = well fitted curve in either direction with a large enough effect, not every such curve was filed as active;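 note: kinase came from lysate of stimulated human HepG2 cells; signal reports phosphorylation of biotinylated GST-cJun 1-79 at Ser73 with 10 µM ATP; % is set by controls: 0 for no effect and ±100 for the full control effect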). The method, boiled down: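 Inhibitors reduce antibody binding to phosphorylated biotin-cJun, lowering AlphaScreen luminescence. Lysates from HepG2 cells pre-activated by IL-1beta plus TNF-alpha supplied JNK3; compounds were titrated.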

Test [5] has as its target 3',5'-cyclic-AMP phosphodiesterase 4B (Homo sapiens) (UniProt Q07343). The test can be described thus: qHTS Assay for Inhibitors of PDE-IV (AID 607; active = well fitted activation curve with a large enough effect in the main read-out, with a control signal flat, not every such curve was filed as active; note: % of control where 0% means no effect). The method, boiled down:
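ACTOne HEK293 cells carry a modified cAMP-gated CNG channel and express endogenous PDE4; plated 1000 cells/well, compounds up to 22.9 uM final. Membrane-potential dye fluorescence (ex 535/em 590) was read; parental cells received 10 uM forskolin + 100 uM RO 20-1724.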

The nature of test [6]: qHTS Assay for Lipid Storage Modulators (AID 1519; calls by dose curve; for activity change, negative = inhibition: % is set by controls: 0 for no effect and ±100 for the full control effect). To be noted: Drosophila S3 cells, BODIPY lipid droplet/cell ratio, laser cytometry, cells loaded with oleic acid. The method, boiled down:
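Cells seeded at 5,000 per well were treated with compounds over a concentration series and loaded with oleic acid (400 uM, as added). Lipid droplet fluorescence (488 nm excitation, 500-530 nm channel) was read by laser-scanning cytometry and normalized to 20 uM Triacsin C.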

Test [7] has as its target Ubiquitin carboxyl-terminal hydrolase 1 (Homo sapiens) (UniProt O94782). The test can be described thus: Inhibitors of USP1/UAF1: Pilot qHTS (AID 504865).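 Note: rhodamine fluorescence freed from ubiquitin-rhodamine substrate followed over time; top concentration of the series differs between compounds; % is set by controls: 0 for no effect and ±100 for the full control effect; nearly all actives have a fitted effect of over 35% in size.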 The method, boiled down:
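Deubiquitinase activity followed as kinetic rhodamine fluorescence release from 150 nM Ub-Rho. 1 nM USP1/UAF1 with compound, after 15 min room-temperature preincubation, in HEPES pH 7.8 buffer containing TCEP, EDTA, BSA and Tween-20.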

Test [8] deals with DNA dC->dU-editing enzyme APOBEC-3G (Homo sapiens) (UniProt Q9HC16). The test can be described thus: qHTS for inhibitors of Vif-A3G interactions: Validation (AID 588379). Note: 0% is about no effect. The method, boiled down:
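HeLa cells stably expressing Vif and A3G-eYFP, 700 cells/well, incubated overnight at 37 deg C, then exposed to compound overnight at 37 deg C. Inhibition of Vif-mediated degradation read as increased yellow fluorescence (Ex 488/Em 500-530) by laser-scanning cytometry.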

In test [9] the test system is Zika virus NS2B-NS3 protease. The test can be described thus: Primary screen GU AMC qHTS for Zika virus inhibitors (AID 1347154).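 Note: 0% = no-inhibitor control and -100% = no-enzyme control; nearly all actives have a fitted effect of over 70% in size.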 The method, boiled down:
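Unlinked Zika NS2B hydrophilic domain/NS3 protease domain noncovalent complex (25 nM final) in 10 mM Tris-HCl pH 8.0, 0.01% Tween 20, with AMC peptide substrate. Fluorescence (ex 340, em 450 nm) change over 15 min, room temperature; percent inhibition fitted to 4-parameter Hill equation.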

A short description of test [10]: Stat Signaling Pathway (AID 446; active = well fitted curve in either direction with a large enough effect, not every such curve was filed as active;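 note: ME-180 cervical cancer cells given 40 pM IL-6 alongside compound; SIE-controlled beta-lactamase reporter measured as 460/530 nm FRET emission ratio; % is set by controls: 0 for no effect and ±100 for the full control effect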). To be noted: ME-180 SIE beta-lactamase reporter, IL-6 stimulated, 5 h. The method, boiled down: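 ME-180 SIE-bla cells; overnight plating; cpd + IL-6 40 pM, 5 h, 37 C; LiveBLAzer 2.5 h RT; 460/530 nm emission ratio. Normalized to 300 pM IL-6 and 125 nM JAK inhibitor controls.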
The target of test [11] is Guanine nucleotide-binding protein G(i) subunit alpha-1 (Homo sapiens) (UniProt P63096). The test can be described thus: qHTS Assay for Inhibitors of RGS12 GoLoco Motif Activity (Green Fluorophore) (AID 879).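 Note: 0% = labeled peptide with Gαi1 and full inhibition = labeled peptide alone without protein; negative values mean loss of peptide binding seen as reduced polarization.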 The method, boiled down:
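Fluorescence polarization assay: 50 nM Gαi1 with 10 nM FITC-labeled RGS12 GoLoco peptide in 10 mM Tris pH 7.5, 150 mM NaCl, 0.1 mM GDP, 0.05% NP40, 10 min at room temperature with compound.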

Test [12] in a line: AP1 Signaling Pathway (AID 357; active = well fitted curve in either direction with a large enough effect, not every such curve was filed as active;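 note: ME-180 reporter cells stimulated with EGF at its EC50 level; % is set by controls: 0 for no effect and ±100 for the full control effect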). To be noted: ME-180 (cervical carcinoma) AP-1-bla reporter, EGF-induced, beta-lactamase ratio, 5 h; at 17.2 µM (top of the series). An outline of the steps:
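A ratiometric CCF4 readout (405 nm excitation; 460 and 530 nm emission) quantified AP-1-driven beta-lactamase in ME-180 cells after 5 h with compound and EC50 EGF; AC50 values were derived for activators and inhibitors.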

The target of test [13] is Cytochrome P450 3A4 (Homo sapiens) (UniProt P08684). The test can be described thus: qHTS Assay for Activators of Cytochrome P450 3A4 (AID 885). Note: nearly all actives have a fitted effect of over 65% in size. The method, boiled down:
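20nM CYP3A4 + 25uM Luciferin-PPXE (=KM), 200mM KPO4; cpd 10 min RT; NADPH regen, 60 min RT; stop w/ detection buffer, 20 min; luminescence. Normalized to 57 uM ketoconazole.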

Test [14] deals with Cytochrome P450 2D6 (Homo sapiens) (UniProt P10635). The test is described as follows: qHTS Assay for Inhibitors and Substrates of Cytochrome P450 2D6 (AID 891).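 Note: luciferin methyl ether substrate demethylated by CYP2D6 with NADPH regeneration; % is set by controls: 0 for no effect and ±100 for the full control effect; nearly all actives have a fitted effect of over 60% in size.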 An outline of the steps:
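Human CYP2D6 (5 nM) with 30 uM Luciferin-ME EGE (at Km) in 100 mM KPO4, compound preincubated 10 min, then NADPH regeneration system for 60 min at room temperature. Luciferin read by luminescence; normalized to 1.43 uM quinidine.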

Test [15] concerns the target Pyruvate kinase (Leishmania mexicana) (UniProt Q27686). The test is described as follows: qHTS Validation Assay for Inhibitors of Leishmania Mexicana Pyruvate Kinase (AID 945).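 Note: 0% = DMSO only neutral control wells.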 The method, boiled down: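 LmPYK E451W 0.2 nM; 0.5 mM PEP, 0.1 mM ADP, 7 mM MgCl2, 50 mM KCl, imidazole pH 7.2, 0.01% Tween 20, 0.05% BSA; 1 h RT; PKLight luminescence; DMSO-normalized.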
Setting [16] is: measured here: cell count channel max response.
Where [17] appears, read: measured here: lipid channel max response.

Chain of Cytochrome P450 1A2 (Homo sapiens) (P05177 whole entry, looked up): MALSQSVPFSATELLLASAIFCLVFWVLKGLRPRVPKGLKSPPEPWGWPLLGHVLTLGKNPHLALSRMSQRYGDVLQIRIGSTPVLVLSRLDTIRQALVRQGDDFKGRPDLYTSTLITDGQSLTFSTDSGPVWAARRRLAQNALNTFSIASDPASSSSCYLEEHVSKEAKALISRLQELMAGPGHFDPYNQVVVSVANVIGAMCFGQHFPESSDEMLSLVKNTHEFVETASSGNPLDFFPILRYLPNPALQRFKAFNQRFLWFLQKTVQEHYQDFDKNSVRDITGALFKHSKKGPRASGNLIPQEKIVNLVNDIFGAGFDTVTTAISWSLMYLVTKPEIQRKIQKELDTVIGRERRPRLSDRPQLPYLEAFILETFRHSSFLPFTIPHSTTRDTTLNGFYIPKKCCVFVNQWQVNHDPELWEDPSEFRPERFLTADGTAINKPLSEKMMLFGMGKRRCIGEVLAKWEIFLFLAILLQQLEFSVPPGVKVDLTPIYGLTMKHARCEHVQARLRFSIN
Chain of Ubiquitin carboxyl-terminal hydrolase 1 (Homo sapiens) (O94782 whole entry, looked up): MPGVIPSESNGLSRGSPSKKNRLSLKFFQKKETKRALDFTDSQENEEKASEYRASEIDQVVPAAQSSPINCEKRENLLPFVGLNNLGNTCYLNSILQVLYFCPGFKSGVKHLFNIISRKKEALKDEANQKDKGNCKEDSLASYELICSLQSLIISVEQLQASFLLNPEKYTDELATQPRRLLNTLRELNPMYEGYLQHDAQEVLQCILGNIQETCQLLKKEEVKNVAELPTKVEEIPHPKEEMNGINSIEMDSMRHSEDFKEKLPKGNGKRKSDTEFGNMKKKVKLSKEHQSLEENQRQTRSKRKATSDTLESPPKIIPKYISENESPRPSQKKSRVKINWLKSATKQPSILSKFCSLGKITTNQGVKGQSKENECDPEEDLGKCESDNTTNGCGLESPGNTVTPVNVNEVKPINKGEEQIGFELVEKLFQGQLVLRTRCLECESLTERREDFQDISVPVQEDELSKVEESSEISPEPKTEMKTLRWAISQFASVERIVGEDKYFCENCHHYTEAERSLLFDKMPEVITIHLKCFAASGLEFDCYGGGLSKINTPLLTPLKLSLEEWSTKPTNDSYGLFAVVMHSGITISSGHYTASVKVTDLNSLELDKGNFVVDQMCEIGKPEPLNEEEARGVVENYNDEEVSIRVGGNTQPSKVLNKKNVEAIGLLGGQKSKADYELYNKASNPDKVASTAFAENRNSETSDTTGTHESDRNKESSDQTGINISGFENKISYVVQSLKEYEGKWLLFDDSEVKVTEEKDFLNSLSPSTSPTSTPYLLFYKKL
Chain of 3',5'-cyclic-AMP phosphodiesterase 4B (Homo sapiens) (Q07343 whole entry, looked up): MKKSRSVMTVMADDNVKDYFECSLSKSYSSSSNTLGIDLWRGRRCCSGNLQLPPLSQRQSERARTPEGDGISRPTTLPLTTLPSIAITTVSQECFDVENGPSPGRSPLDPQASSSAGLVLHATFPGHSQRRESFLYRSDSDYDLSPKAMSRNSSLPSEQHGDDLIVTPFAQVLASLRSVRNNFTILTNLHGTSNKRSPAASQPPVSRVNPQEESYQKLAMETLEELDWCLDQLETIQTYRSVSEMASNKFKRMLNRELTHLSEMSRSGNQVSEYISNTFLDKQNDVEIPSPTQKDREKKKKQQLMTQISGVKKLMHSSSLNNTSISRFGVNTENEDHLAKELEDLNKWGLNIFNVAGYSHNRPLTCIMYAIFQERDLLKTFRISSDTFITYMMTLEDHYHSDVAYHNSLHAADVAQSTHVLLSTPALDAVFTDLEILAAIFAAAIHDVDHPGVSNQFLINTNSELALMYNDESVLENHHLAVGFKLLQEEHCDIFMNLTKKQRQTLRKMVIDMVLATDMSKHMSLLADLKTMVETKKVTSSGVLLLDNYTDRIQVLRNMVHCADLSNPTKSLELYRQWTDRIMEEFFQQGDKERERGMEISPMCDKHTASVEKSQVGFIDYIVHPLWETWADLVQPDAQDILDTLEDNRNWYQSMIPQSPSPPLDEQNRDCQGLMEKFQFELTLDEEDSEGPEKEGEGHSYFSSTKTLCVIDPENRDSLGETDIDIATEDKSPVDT
Chain of DNA dC->dU-editing enzyme APOBEC-3G (Homo sapiens) (Q9HC16 whole entry, looked up): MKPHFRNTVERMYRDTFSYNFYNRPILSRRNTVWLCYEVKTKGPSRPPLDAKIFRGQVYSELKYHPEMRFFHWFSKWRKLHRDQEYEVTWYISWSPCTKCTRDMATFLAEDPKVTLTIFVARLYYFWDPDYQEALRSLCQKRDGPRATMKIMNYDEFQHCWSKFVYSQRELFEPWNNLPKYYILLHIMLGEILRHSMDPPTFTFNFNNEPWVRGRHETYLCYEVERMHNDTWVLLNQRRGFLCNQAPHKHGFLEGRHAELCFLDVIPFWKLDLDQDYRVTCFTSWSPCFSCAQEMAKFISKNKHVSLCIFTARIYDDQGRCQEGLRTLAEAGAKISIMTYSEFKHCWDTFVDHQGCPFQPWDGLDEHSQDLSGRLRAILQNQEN
Chain of Glucocorticoid receptor (Homo sapiens) (P04150 whole entry, looked up, the tested form may be a part): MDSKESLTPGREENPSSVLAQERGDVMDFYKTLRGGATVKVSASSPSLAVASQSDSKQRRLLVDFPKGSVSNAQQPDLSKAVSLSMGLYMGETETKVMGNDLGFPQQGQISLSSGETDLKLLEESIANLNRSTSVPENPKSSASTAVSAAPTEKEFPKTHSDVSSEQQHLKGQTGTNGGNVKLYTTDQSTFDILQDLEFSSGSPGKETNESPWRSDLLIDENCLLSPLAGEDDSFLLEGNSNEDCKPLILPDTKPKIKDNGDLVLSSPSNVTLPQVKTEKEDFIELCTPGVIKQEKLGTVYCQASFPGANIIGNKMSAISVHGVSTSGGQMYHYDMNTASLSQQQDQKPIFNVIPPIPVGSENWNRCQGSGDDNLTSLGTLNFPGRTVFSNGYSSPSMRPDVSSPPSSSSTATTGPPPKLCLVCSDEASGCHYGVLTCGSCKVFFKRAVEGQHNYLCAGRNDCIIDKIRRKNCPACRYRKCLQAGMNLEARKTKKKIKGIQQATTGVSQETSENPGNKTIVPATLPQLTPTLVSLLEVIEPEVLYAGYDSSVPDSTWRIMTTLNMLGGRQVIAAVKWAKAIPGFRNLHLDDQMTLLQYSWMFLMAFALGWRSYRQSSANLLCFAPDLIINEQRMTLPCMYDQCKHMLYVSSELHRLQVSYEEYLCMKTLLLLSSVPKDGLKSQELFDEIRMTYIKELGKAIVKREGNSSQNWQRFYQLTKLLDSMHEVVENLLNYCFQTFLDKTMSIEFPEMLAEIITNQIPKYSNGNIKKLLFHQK
Chain of Guanine nucleotide-binding protein G(i) subunit alpha-1 (Homo sapiens) (P63096 whole entry, looked up): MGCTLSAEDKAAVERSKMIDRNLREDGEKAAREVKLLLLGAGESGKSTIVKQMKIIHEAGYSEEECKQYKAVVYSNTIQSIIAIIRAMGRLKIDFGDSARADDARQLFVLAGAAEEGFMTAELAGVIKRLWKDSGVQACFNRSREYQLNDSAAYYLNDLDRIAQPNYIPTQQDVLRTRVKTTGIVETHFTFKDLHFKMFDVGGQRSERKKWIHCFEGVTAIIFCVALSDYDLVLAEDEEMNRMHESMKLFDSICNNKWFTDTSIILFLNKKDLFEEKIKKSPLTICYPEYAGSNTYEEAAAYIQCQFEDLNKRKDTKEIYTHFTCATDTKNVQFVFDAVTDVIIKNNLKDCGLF
Chain of Cytochrome P450 3A4 (Homo sapiens) (P08684 whole entry, looked up): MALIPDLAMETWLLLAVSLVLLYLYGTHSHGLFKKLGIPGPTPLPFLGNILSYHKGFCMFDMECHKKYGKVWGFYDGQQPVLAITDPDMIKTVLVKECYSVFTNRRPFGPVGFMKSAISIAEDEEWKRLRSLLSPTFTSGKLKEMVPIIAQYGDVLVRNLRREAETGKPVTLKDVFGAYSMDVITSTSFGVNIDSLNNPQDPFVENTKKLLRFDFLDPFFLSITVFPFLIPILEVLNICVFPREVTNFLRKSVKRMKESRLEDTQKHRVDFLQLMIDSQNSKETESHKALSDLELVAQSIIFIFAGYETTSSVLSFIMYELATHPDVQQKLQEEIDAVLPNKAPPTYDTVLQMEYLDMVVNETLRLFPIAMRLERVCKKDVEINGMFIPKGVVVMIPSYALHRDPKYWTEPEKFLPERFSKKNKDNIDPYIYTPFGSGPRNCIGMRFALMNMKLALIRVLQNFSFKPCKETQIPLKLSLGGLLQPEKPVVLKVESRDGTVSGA
Chain of Cytochrome P450 2D6 (Homo sapiens) (P10635 whole entry, looked up): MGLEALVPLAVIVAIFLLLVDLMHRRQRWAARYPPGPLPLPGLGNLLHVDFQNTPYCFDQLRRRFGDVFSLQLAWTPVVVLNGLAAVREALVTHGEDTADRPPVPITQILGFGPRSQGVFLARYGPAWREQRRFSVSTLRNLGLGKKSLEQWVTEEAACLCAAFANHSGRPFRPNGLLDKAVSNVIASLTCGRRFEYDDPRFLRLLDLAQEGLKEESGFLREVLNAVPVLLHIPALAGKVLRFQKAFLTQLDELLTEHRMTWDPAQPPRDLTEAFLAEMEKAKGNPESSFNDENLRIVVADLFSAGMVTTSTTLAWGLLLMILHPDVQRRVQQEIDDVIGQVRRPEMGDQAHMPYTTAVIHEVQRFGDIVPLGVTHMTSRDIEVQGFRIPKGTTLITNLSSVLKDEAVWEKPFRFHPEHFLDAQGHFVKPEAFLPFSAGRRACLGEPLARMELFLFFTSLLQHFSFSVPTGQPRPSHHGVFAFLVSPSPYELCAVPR

Regarding `CCCCCCCCCCCC(=O)O[C@H](CC(=O)O)C[N+](C)(C)C`, the Potency entry in test [1], in test [4], in test [5], in test [7], in test [8] and in [9] was “inactive” throughout. In addition, the Potency in test [2] and in test [3] was > 46 µM (inactive) in each case. Also, the activity change, negative = inhibition in test [6] (at 57.5 µM (top of the series)) was -2.15% (inactive). For the same compound, the values for the max response in test [6] (setting [16]) and in test [6] (setting [17]) were -5.13% and -11.1%, respectively.

Turning to `Cc1ccc(/C(=C/CN2CCCC2)c2ccccn2)cc1`, the results for the activity, negative = inhibition in [10] (at 17.2 µM (top of the series)) and in test [10] (at 38 µM (top of the series)) were 6.54% (inactive) and -0.742% (inactive), respectively. Moreover, the Potency result in test [4], in test [5], in test [7], in [8] and in test [9] was “inactive” in each case. Also, the compound was called inactive in test [11]. Further, the activity change, negative = inhibition is -1.93% (inactive) in [6] (at 25.7 µM (top of the series)) and 3.43% (inactive) in test [6] (at 57.5 µM (top of the series)). Also, the max response in test [6] (setting [16]) is 0.155% and 8.83%; in [6] (setting [17]), -0.659% and 14%.

Consider `CCN(Cc1ccncc1)C(=O)[C@@H](CO)c1ccccc1`, for which the values for the activity change, negative = inhibition in test [12] and in test [6] (at 25.7 µM (top of the series)) were 5.81% (inactive) and -4.57% (inactive), respectively. Also, the Potency in test [1] is 15.8 µM (active) and 10 µM (active). For the same compound, the activity, negative = inhibition in test [10] (at 17.2 µM (top of the series)) was -6.07% (inactive); in test [10] (at 38 µM (top of the series)), -7.02% (inactive). The Potency entry in test [4], in test [5], in test [13], in test [14], in [15] and in [7] was “inactive” each time. Moreover, the Potency result in test [8] and in test [9] was “inactive” in each case. For the same compound, the compound was called inactive in test [11]. For the same compound, the max response in [6] (setting [16]) was -10.2%; in test [6] (setting [17]) it was -15.1%.

With `Cc1nc(N=Nc2cc(S(=O)(=O)O)ccc2S(=O)(=O)O)c(COP(=O)(O)O)c(C=O)c1O`, the Potency entry in [1], in test [4], in [5], in test [8] and in [9] was “inactive” in each case. In addition, the Potency in test [2] and in [3] was > 46 µM (inactive) throughout. The activity change, negative = inhibition in test [6] (at 57.5 µM (top of the series)) is -1.5% (inactive). Also, the max response in test [6] (setting [16]) is -2.46%; in test [6] (setting [17]), -2.68%.
